Laboratory results from PubChem BioAssay.

Assay: basal RPMI8226 viability, no added stimulus, profiling panel, cell-based, calcein-AM fluorescence, 48 h, PK04 Diversity Set (AID 1166);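 note: cells grown under basal conditions without added stimulus; test concentration not given here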
Settings: RPMI8226 myeloma viability, higher = more signal

| SMILES | z-score |
| --- | --- |
| C=C(CCCC)/C(=C/C[C@H](OC(C)=O)c1ccc(CO)o1)c1cnc2ccccc2c1 | -0.889 |
| O=C1OCCC=C[C@H]2OC34C=CCN(Cc5ccccc5)C(=O)[C@H]3N(CCCCCCO)C(=O)[C@@H]4C12 (stereo partly specified) | 0.581 |
| C[C@]1(C(=O)NCc2ccccc2)c2ccccc2C(=O)N(Cc2ccc(OC(F)(F)F)cc2)[C@H]1c1ccc(CO)cc1 | 0.346 |
| CC(C)NC(=O)[C@@]1(Cc2ccccc2I)c2ccccc2C(=O)N(Cc2ccccc2)[C@H]1c1ccc(CO)cc1 | -0.651 |
| O=C1N(CCS(=O)(=O)c2ccccc2)c2ccccc2C[C@@]12COC(c1ccc(OCCCO)cc1)=N2 | -0.517 |
| CC1CC/C=C\[C@H]2OC34C=CCN(Cc5ccccc5)C(=O)[C@H]3N(CCCCCO)C(=O)[C@@H]4C2C(=O)O1 (stereo partly specified) | 0.599 |
